Assay outcomes: PubChem BioAssay, National Center for Advancing Translational Sciences (NCATS)
G9a inh: inhibitors of human histone lysine methyltransferase G9a. Q96KQ7. G9a H3K9 monomethylation, AlphaScreen, 2 h. Potency, µM (doses to about 102 µM), most hits filed as inhibitors. 350,000 tested, 8.8% active. AID 504332; note: nearly all actives have a fitted effect of over 75% in size
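Using a bead-based AlphaScreen, monomethylated H3K9 product from 2 h room-temperature reactions (G9a 20 nM, peptide 500 nM, SAM 20 uM) was detected with 0.5 ug/mL rabbit anti-H3K9me1 antibody.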
PLK1 PBD block: blocks phosphopeptide binding to human PLK1 polo-box domain | P53350 | Plk1 PBD binding of FITC phosphopeptide, fluorescence polarization | Potency, µM, usual class: inhibitors | 360,000 tested, 2.8% active; note: series mostly up to about 57 µM; nearly all actives have a fitted effect of over 65% in size
Target sequence (P53350 whole entry, looked up, the tested form may be a part): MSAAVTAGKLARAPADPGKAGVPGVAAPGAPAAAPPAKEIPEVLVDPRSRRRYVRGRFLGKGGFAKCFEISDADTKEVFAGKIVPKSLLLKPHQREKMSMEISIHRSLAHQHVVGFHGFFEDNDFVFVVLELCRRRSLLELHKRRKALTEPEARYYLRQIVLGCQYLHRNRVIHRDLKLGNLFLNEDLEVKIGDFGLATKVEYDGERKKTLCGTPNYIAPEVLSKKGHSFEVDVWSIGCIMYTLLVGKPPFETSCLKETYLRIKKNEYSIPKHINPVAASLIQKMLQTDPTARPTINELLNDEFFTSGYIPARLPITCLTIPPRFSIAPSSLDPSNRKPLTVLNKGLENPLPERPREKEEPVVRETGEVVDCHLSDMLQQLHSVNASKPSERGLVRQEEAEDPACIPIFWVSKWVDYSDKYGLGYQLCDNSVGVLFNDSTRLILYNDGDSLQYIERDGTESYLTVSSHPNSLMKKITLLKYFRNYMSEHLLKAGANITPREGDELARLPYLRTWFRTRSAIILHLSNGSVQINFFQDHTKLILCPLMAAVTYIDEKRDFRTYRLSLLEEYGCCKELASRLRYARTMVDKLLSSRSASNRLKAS
Sfp inh: blocks B. subtilis Sfp PPTase activity; Biochemical Sfp PPTase activity, qHTS; Potency, µM, most hits filed as inhibitors; AID 1490; 310,000 tested, 3.5% active; Q9F4F7;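 note: the enzyme is Sfp with the accession as filed and its product quenches rhodamine fluorescence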
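Buffer: 50 mM Hepes-Na pH 7.6, 10 mM MgCl2, 0.01% Nonidet P-40, 0.01% BSA. Enzyme 15 nM, pre-exposed to compound 15 min; substrates then added and fluorescence change tracked over 30 min.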
VDR inh: vitamin D3 receptor (human) inhibition; P11473; VDR-SRC2-3 peptide fluorescence polarization, 2 h; Potency, µM, actives largely listed as inhibitors; 400,000 tested, 0.93% active
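FP read-out; VDR + SRC2-3 coactivator peptide; 23 nl compound by pintool; 2 h RT incubation; reagents held at 4 deg C, protected from light.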
Mm-Cpn inhibitor: inhibitors of Methanococcus maripaludis chaperonin TRiC (MmCpn). purified Mm-Cpn ATPase, ADP Transcreener TR-FRET. Potency, µM (series often up to 76.9 µM), most hits filed as inhibitors. 330,000 tested, 0.031% active. AID 504842; note: nearly all actives have a fitted effect of over 80% in size
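ATP (10 uM final) was added to archaeal chaperonin (25 nM final) after 10 min exposure to test compound at 37°C; after 30 min further incubation, ADP was detected by competitive TR-FRET.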
CCT modulator: cytosolic chaperonin activity modulation; purified chaperonin ATPase assay, HTRF ADP detection, 30 min; AID 651819; activity change, % (no concentration beside the values), hits read low; 360,000 tested, 0.3% active; in the data active = activity change below about -30%
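ATPase activity: ADP formed was measured by HTRF Transcreener (665/615 nm ratio) after 30 min at 37 deg C with 10 uM ATP. Compounds screened at one 76 uM concentration against 40 or 20 nM TRiC in Tris pH 7.4/KCl/MgCl2/DTT buffer.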
Hits are given with their value; n = inactive; u = inconclusive; x = no result shown; ! = a repeat was not active; [ ] = dose if it differs, or a comment. The list is not random: actives were taken first. Their share in the collection is about 10%. Unless noted, calls come from the whole dose curve; as a rule, active = well fitted curve in the direction sought with a large enough effect; inconclusive = small, poorly fitted or top-dose-only effect, or another doubt; inactive = no such curve, though single readings can be large; an effect the other way counts as inactive or inconclusive.

SMILES | G9a inh | PLK1 PBD block | Sfp inh | VDR inh | Mm-Cpn inhibitor | CCT modulator
Cc1cc(C(=O)CSc2nnc(-c3ccccc3F)o2)c(C)n1Cc1cccs1 | n | n | 28µM | n | n | n
O=[N+]([O-])c1ccc(S(=O)(=O)CC(CN2CCCCC2)N2CCCCC2)cc1 (configuration not stated) | 35.5µM | u | n | n | n | n
COc1cc(OC)c(NC(=O)c2c(C)oc3nc(C)nc(N4CCOCC4)c23)cc1Cl | n | x | x | n | x | x
Cc1cccc(-n2ccnc2SCC(=O)Nc2ccccc2C(F)(F)F)c1 | u | x | x | n | x | x
CCn1c(SCC(=O)N/N=C/c2ccc(C)o2)nnc1-c1ccc(C)cc1 | 45µM | n | u | n | n | n
O=C(N/N=C/c1ccc(N2CCOCC2)o1)c1cccc(F)c1 | 7.1µM | n | 8.9µM | 40µM | n | n
N#Cc1cc2cc3c(cc2nc1N1CCCCC1)OCCO3 | u | n | 28.2µM | n | n | n
Cc1ccc(C)c(CN2C(=O)c3ccccc3S(=O)(=O)c3ccc(C(=O)NCc4ccccc4)cc32)c1 | n | x | x | n | x | x
O=S(=O)(Cc1ccccc1)N1CCN(Cc2c(F)cccc2Cl)CC1 | 35µM | n | x | n | n | n
Cc1ccc(C(C)C)cc1OCCn1cncn1 | 11µM | n | u | n | n | n
CCS(=O)(=O)N1CCN(Cc2ccc([N+](=O)[O-])cc2)CC1 | u | n | 79µM | n | n | n
O=C(c1ccccc1)N1CCc2[nH]nc(-c3ccccc3)c2C1 | n | n | n | n | n | n
COc1ccc(CN2CCN(S(=O)(=O)c3ccc(F)cc3)CC2)cc1OC | 10µM | n | u | n | n | n
N#Cc1ccccc1NCc1ccccc1 | n | n | n | n | n | n
c1ccc(CNc2cc(-c3ccoc3)ncn2)cc1 | n[0.501 µM] | x | 31.6µM | 12.6µM | x | x
Nc1ncnc2nc(-c3ccc(N4CCOCC4)nc3)cc(-c3cccc(Br)c3)c12 | u | x | u | n | x | x
COC(=O)c1sc2nc3c(c(-c4cccs4)c2c1N)CCCC3 | n | n | 79µM | n | n | n
CCN(CC)CCN(C(=O)c1ccc2c(c1)CCCC2)c1nc2ccc(F)cc2s1 | 50µM | n | n | n | n | n
Cc1cccc2c(=O)cc(CSc3ccccc3NC(=O)c3cccc(F)c3)[nH]c12 | n | x | x | n | x | x
COc1ccc(/C=C/C(=O)Nc2nc(-c3cccs3)ns2)cc1OC | n | x | x | n | x | x
CC(C)(C)c1ccc(C(=O)Nc2ccc(-c3nc4ccccc4o3)c(O)c2)cc1 | n | x | x | n | x | x
Cc1ccc(C)n1-c1ccc(N2CCOCC2)cc1 | u | n | n | n | n | n
O=C(CN1C(=O)COc2ccc(S(=O)(=O)Nc3ccccc3)cc21)Nc1cccc(Cl)c1 | n | x | x | n | x | x
Cc1ccc2nc(-c3ccc(NC(=O)COCC(=O)O)cc3)sc2c1 | 50µM | n | n | n | n | n
COc1ccc(C(=O)N/C(=C/c2ccco2)C(=O)NCc2ccco2)cc1 | u | n | n | n | n | n
SMILES | G9a inh | PLK1 PBD block | Sfp inh | VDR inh | Mm-Cpn inhibitor | CCT modulator
COc1cc2c(cc1OC)-c1cc(NC3CCCCC3)nc(=O)n1CC2 | u | n | n | n | n | n
CCc1ccc(NC(=O)C2CCCN(S(=O)(=O)c3ccc4c(c3)oc(=O)n4C)C2)cc1 (configuration not stated) | n | x | x | n | x | x
Cc1ccc(C)c(NC(=O)CSc2nc(=O)n(Cc3ccccn3)c3c2CCC3)c1 | n | x | x | n | x | x
Nc1cc(-c2ccccc2)nn1S(=O)(=O)c1ccc(Br)cc1 | 50µM | n | n | n | n | n
CCOc1ccc(C2/C(=C(\O)c3ccc4c(c3)OCCO4)C(=O)C(=O)N2CCN2CCOCC2)cc1OC (configuration not stated) | 45µM | n | n | n | n | n
CC[C@H](C)NC(=O)c1ccc(Cn2c(=S)[nH]c3c([nH]c4ccc(OC)cc43)c2=O)cc1 | 56µM | n | n | n | n | n
COc1cc(OC)cc(C(=O)N2CC(=O)Nc3ccc(Cl)cc3C2c2ccccc2)c1 (configuration not stated) | n | x | x | n | x | x
Cc1cccc(N2CCN(C(=O)c3oc(=O)c4ccccc4c3-c3ccccc3)CC2C)c1 (configuration not stated) | n | x | x | n | x | x
CCN(CC)S(=O)(=O)c1ccc(N2CCCC2)c(NC(=O)C2=COCCO2)c1 | 50µM | n | x | n | n | n
O=C(NNc1nc2ccccc2s1)c1ccccc1F | n | n | n | n | n | n
O=c1c(N2CCN(c3cccc(C(F)(F)F)c3)CC2)csc2ccccc12 | u | x | x | n | x | x
Cc1ccc(NC(=O)c2ccc(CNS(=O)(=O)c3ccc4c(c3)C(C)(C)C(=O)N4C)cc2)cc1F | n | x | x | n | x | x
CCc1nnc(SCc2ccc(OC)cc2)c2cc3sc(C)cc3n12 | n | x | x | n | x | x
O=C(C(Br)=Cc1ccccc1)c1ccccc1 | x | u | x | 22.4µM | x | n
O=P(c1ccccc1)(c1ccccc1)c1nc(-c2ccc(Cl)cc2)oc1N1CCOCC1 | u | 23.8µM! | u | u | n | n
O=C(O)c1cc(-c2cc(C(=O)O)c3ccccc3n2)nc2ccccc12 | n | x | n | x | n | x
c1ccc2c(c1)c1c3n2CCNC3CCC1 (configuration not stated) | u | n | 79µM | n | n | n
COc1ccccc1CNC(=O)CNCC1CCCO1 (configuration not stated) | 10µM | n | u | n | n | n
Cc1ccc(C)c(N2CCN(C(c3ccccc3)c3nnnn3C(C)(C)C)CC2)c1 (configuration not stated) | x | n | x | x | x | n
Cc1c(C(=O)N2CCN(C(=O)c3ccco3)CC2)sc2nc(-c3ccc(F)cc3)cn12 | 39.8µM | n | n | n | n | n
COc1ccc(NC(=S)NC(NC(=O)C(C)C)C(Cl)(Cl)Cl)c([N+](=O)[O-])c1 (configuration not stated) | x | 27µM | n | n | n | n
Cc1cc(/C=C2/NC(=O)N(c3ccccc3)C2=O)c(C)n1-c1cccnc1 | u | n | n | n | n | n
O=C(CSc1nccn1-c1cccc(Cl)c1)Nc1cccc(C(F)(F)F)c1 | 11.2µM | x | x | n | x | x
COC1=C(Nc2ccc(C)cc2)C(=O)c2ccccc2C1=O | 8.9µM | n | n | u | n | n
CCOc1ccc(NC(=O)CN(C)C(=O)c2cc([N+](=O)[O-])ccc2N2CCCCC2)cc1OCC | 2.2µM | n | x | n | n | n
